# tim10-1 inh: growth inhibitors of tim10-1 mutant yeast | 330,000 compounds, 2.2% hits | AID 463190 | S. cerevisiae tim10-1 ts strain growth, BacTiter-Glo, 24 h | inhibition, % at 20 µM;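 active = inhibition of at least 40%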;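 note: mutant grown at 25 °C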
# MPTP block: inhibitors of mitochondrial permeability transition pore | 360,000 compounds, 1.4% hits | inhibition, % at 10 µM | isolated mouse mitochondria, Ca2+ swelling absorbance, 30 min;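 active = inhibition of 50% or more, scaled per plate between neutral and stimulator controls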
# Mdm2 MdmX PPI: disrupts the human Mdm2-MdmX interaction; SaOS-2 split-luciferase Mdm2/MdmX complementation, luminescence; inhibition, % at 8 µM; 330,000 compounds, 3% hits; AID 485346;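 active = inhibition of at least 50% at 8 µM in the primary screen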
# Target sequence (O15151 whole entry, looked up): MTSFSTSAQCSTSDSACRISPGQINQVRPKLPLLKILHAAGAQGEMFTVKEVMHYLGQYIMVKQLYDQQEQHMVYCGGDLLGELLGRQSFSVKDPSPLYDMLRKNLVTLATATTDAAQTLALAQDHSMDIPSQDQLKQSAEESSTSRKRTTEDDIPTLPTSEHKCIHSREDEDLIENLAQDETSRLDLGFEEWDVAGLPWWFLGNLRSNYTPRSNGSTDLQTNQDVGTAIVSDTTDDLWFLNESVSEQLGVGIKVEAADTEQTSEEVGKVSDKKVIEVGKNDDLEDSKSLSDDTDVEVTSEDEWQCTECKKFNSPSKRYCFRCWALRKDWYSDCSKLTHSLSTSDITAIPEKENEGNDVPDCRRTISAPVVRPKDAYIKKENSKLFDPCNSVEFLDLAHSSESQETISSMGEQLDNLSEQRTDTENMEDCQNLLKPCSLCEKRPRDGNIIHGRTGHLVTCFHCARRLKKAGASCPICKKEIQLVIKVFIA
# Target sequence (Q00987 whole entry, looked up): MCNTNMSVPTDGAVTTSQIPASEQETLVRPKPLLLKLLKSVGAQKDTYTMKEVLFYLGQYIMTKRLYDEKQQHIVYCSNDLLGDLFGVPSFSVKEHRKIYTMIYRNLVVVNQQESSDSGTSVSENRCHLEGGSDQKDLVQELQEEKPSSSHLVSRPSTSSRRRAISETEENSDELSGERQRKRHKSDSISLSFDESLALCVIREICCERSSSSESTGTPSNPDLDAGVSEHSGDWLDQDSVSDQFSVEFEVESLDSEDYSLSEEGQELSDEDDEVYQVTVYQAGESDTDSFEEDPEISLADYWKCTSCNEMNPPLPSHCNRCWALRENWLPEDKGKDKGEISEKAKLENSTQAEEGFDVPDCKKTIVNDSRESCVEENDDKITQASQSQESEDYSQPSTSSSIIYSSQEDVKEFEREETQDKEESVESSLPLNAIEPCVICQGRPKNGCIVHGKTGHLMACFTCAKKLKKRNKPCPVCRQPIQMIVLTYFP
# tim23-1 inh: inhibits growth of tim23-1 mutant yeast. S. cerevisiae tim23-1 growth, BacTiter-Glo luminescence, 24 h. inhibition, % at 20 µM. 330,000 compounds, 1.3% hits. AID 463212;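 active = growth inhibition of the mutant yeast at or above 50%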;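 note: temperature-sensitive mutant grown at 25 °C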
# TIM10 inh: TIM10 yeast growth inhibition; 330,000 compounds, 1.4% hits; AID 463195; S. cerevisiae TIM10 strain growth, BacTiter-Glo luminescence, 24 h; inhibition, % at 10 µM;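 active = inhibition of 40% or more at the single tested concentration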;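 note: wild-type TIM10 isogenic control strain grown at permissive 25 °C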
# Mdm2-MdmX conf: confirmation of human Mdm2/MdmX interaction inhibitors; shares compounds with Mdm2 MdmX PPI; Mdm2-MdmX binding, luminescent assay; inhibition, % at 8 µM; 10,000 compounds, 55% hits; AID 489028; in the data active = inhibition above about 40%
# Full FLuc ctr: full-length luciferase inhibition in Mdm2/MdmX counter-screen; shares compounds with Mdm2 MdmX PPI; SaOS-2 full-length luciferase counterscreen, luminescence; inhibition, % at 8 µM; 6,200 compounds, 77% hits; AID 504607;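 active = mean inhibition at 8 µM reaching about 37%, which flags the compound as non-specific, limit read from the data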;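 note: p53-null SaOS-2 cells with luciferase driven by a doxycycline-inducible promoter; compound on cells about two nights before reading with doxycycline added after day one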
# Hits are given with their value; i = inactive; nt = no result shown. Hits are enriched below; roughly 6.3% of the tested compounds scored in any of these assays.
SMILES,tim10-1 inh,MPTP block,Mdm2 MdmX PPI,tim23-1 inh,TIM10 inh,Mdm2-MdmX conf,Full FLuc ctr
COCCCn1cc(CN2CC(N3CCN(CCO)CC3)CS2(=O)=O)nn1 (centres undefined),nt,i,nt,nt,nt,nt,nt
CCC(=O)N1CCCC(C)(C(=O)Nc2ccc3oc(CC)nc3c2)C1 (centres undefined),nt,i,nt,nt,nt,nt,nt
Nc1ccc(Cc2nc3cc4ccccc4cc3[nH]2)cc1,i,nt,69,i,i,i,70
O=C(CN1C(=O)c2ccccc2S1(=O)=O)c1ccc(OC(F)F)cc1,i,i,50.4,i,i,72.2,76.0
CCOc1ccc(Br)cc1C1=CC(=O)C[C@H](c2ccc(OC)cc2)C1,i,i,55,i,i,48,48
CCCCN(CCCNC(=O)c1ccc2c(c1)NC(=O)CN2C)c1ccccc1,nt,i,nt,nt,nt,nt,nt
Cc1c(N=C2N=C(NC(=O)Nc3ccc(Cl)cc3)c3ccccc32)c(=O)n(-c2ccccc2)n1C,i,i,58,i,i,i,nt
COc1cc(-c2cc(-c3ccc(O)cc3)nc(N)c2C#N)ccc1O,i,i,81,i,i,54,92
CC1CCCCN1S(=O)(=O)c1cccc2cccnc12 (centres undefined),i,i,i,i,i,nt,nt
Cc1ccc(C(C(=O)NCc2ccccc2)N(Cc2cccs2)C(=O)c2ccc3c(c2)OCCO3)cc1 (centres undefined),i,i,79,i,i,78,69
O=C(C[C@@H]1CC[C@@H]2[C@H](COC[C@H](O)CN2S(=O)(=O)c2ccccc2)O1)Nc1ccccc1,nt,i,nt,nt,nt,nt,nt
COc1cccc(NC(=O)c2cc3c(=O)n4ccccc4nc3n(CC(C)C)c2=N)c1,i,i,74.0,i,i,68.5,41.1
Cc1cccc(C(C#N)c2nc3ccccc3nc2C(F)(F)F)c1 (centres undefined),i,i,i,i,i,nt,nt
CCOC(=O)c1cc(CC)sc1NC(=O)COc1ccc2c(C)cc(=O)oc2c1,i,i,82,i,i,43,46
CCCC(=O)NC(c1ccc(OC)c(OC)c1)c1cc(Cl)c2cccnc2c1O (centres undefined),i,i,73,i,i,60,i
Cc1nn(Cc2c(F)c(F)c(F)c(F)c2F)c(C)c1NC(=O)c1ccc(COc2ccccc2Cl)cc1,nt,i,nt,nt,nt,nt,nt
CCC(C)n1c(SCC(=O)N(CC)c2c(N)n(Cc3ccccc3)c(=O)[nH]c2=O)nc2ccccc2c1=O (centres undefined),nt,i,nt,nt,nt,nt,nt
O=C(Cc1ccc(NC(=O)C2CCCN(C(=O)C3CCC3)C2)cc1)Nc1cccc(C(=O)N2CCCCC2)c1 (centres undefined),nt,i,nt,nt,nt,nt,nt
COc1ccccc1C1CC(c2c(-c3ccccc3)c3cc(Cl)ccc3[nH]c2=O)=NN1S(C)(=O)=O (centres undefined),i,i,i,i,i,nt,nt
COc1cc2c(=O)n(Cc3ccco3)c(=O)n(CC(=O)c3cccc(Br)c3)c2cc1OC,i,nt,50,i,i,i,nt
CC1CCCC(C)N1CCCNC(=O)c1cc2c(s1)-c1ccccc1OC2 (centres undefined),i,i,61,i,i,i,nt
COc1ccc(Cl)cc1NC(=O)CC(=O)Nc1cc(Cl)ccc1OC,i,i,66,i,i,i,nt
COCCN1C(=S)N[C@@H](c2cccc(F)c2)C(C(=O)OC)=C1C,i,nt,59,i,i,i,nt
Cc1ccc(O)c(/C=N/NC(=O)Cc2ccc(Cl)cc2)c1,i,i,64,i,i,51,i
CCOC(=O)C1(C)CCCN1C(=O)c1cccc2ccccc12 (centres undefined),nt,i,nt,nt,nt,nt,nt
SMILES,tim10-1 inh,MPTP block,Mdm2 MdmX PPI,tim23-1 inh,TIM10 inh,Mdm2-MdmX conf,Full FLuc ctr
CCOC(=O)Cn1c(=NC(=O)c2nc3ccccc3s2)sc2cc(S(N)(=O)=O)ccc21,i,i,63,i,i,i,nt
CCN(CC)CCNC(=O)c1ccc(NC(=O)Cc2ccc(OC)c(S(=O)(=O)N3CCOCC3)c2)cc1,nt,i,nt,nt,nt,nt,nt
Cc1c(Cl)cccc1N=C1SCCN1C(=O)CN1C(=O)NC2(CCCC2)C1=O,i,i,78,i,i,45,69
Cc1c(/C(O)=C2\C(=O)C(=O)N(CCCN(C)C)C2c2ccco2)cnn1-c1ccccc1 (centres undefined),nt,i,nt,nt,nt,nt,nt
CCOC(=O)c1c(C)n(-c2ccc(C)cc2)c2ccc(O)c(CN(C)C)c12,i,i,54,i,i,i,66
CC(C)c1ccc(NC(=O)C2CCN(c3ncnc4c3nc3n4CCCCC3)CC2)cc1,i,i,72,i,i,i,nt
Cc1ccc2cc(C#N)c(SCc3nnc(-c4ccccc4[N+](=O)[O-])o3)nc2c1,i,i,87,i,i,79,72
COCOCCn1cc(CN2CCS(=O)(=O)N(Cc3ccc(-c4ccc(Cl)c(Cl)c4)cc3)C(C(C)C)C2=O)nn1 (centres undefined),nt,i,nt,nt,nt,nt,nt
FC(F)(F)c1ccc(-c2cccc3c2C2CC3CCN2Cc2ccc3c(c2)OCO3)cc1 (centres undefined),nt,i,nt,nt,nt,nt,nt
O=C(Cn1cnc([N+](=O)[O-])c1)Nc1cc(Oc2ccc(Cl)cc2Cl)cc([N+](=O)[O-])c1,i,i,56,i,i,i,nt
CC1(C(=O)NS(=O)(=O)c2cccc(Cl)c2)CCN1C(=O)C1(c2ccccc2)CC1 (centres undefined),nt,i,nt,nt,nt,nt,nt
Cc1ccc([C@H]2N[C@]3(CCCN(Cc4cccn4C)C3=O)[C@H]3C(=O)N(C)C(=O)[C@@H]23)cc1,nt,i,nt,nt,nt,nt,nt
CCc1nc2ccc(C(=O)N3CCN(S(=O)(=O)CC)CC3)cn2c1N(CC)Cc1cccc(Br)c1,nt,i,nt,nt,nt,nt,nt
Nc1c(S(=O)(=O)c2ccccc2)c2nc3ccccc3nc2n1/N=C/c1cccc(O)c1,i,i,67,i,i,i,nt
COc1ccc(Cc2nnc(NC(=O)c3cc(OC)cc(OC)c3)s2)cc1,i,i,52,i,i,46,86
O=C(Nc1ccc(-c2nc3cc(NC(=O)c4cccs4)ccc3o2)cc1)c1cccs1,i,i,60,i,i,i,nt
CCOC(=O)c1ccccc1Nc1cn(C(C)=O)c2ccccc12,i,i,58.5,i,i,46.5,79.9
N#Cc1ccc(S(=O)(=O)N2CCCCC2c2cc(C(=O)N3CCOCC3)no2)cc1 (centres undefined),nt,i,nt,nt,nt,nt,nt
O=C(Nc1ccc2c(c1)OCO2)c1cc(C2CCCCN2S(=O)(=O)Cc2ccccc2)on1 (centres undefined),nt,i,nt,nt,nt,nt,nt
COc1ccc(CN2C(=O)CCC2(C)c2nnnn2-c2ccc3c(c2)OCCO3)cc1OC (centres undefined),nt,i,nt,nt,nt,nt,nt
Cc1cccc2c1-c1sc(C(=O)NCCCN3CCCC(C)C3)cc1CO2 (centres undefined),i,i,67,i,i,49,59
Cc1ccc(NC(=C(C#N)C#N)c2ccccc2)cc1,nt,i,nt,nt,nt,nt,nt
S=C(NCc1ccncc1)Nc1cccc(Cl)c1,i,i,i,i,i,nt,nt

# Screening results from PubChem BioAssay.
